# From PubChem BioAssay
# Shown are actives, neighbours in structure and some others; about 11% of the full set was active somewhere.
# ALDH1A1 block – blocks purified human ALDH1A1 activity | Purified ALDH1A1, NADH fluorescence, propionaldehyde substrate | P00352 | Potency, µM (series often up to 75.3 µM), inactives show at the top dose activity, negative = inhibition, usual class: inhibitors | hit rate 7.3% among 220,000;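 note: potency is the fitted concentration of half-maximal effect; plate controls were no enzyme wells and a reference inhibitor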
# Target sequence (P00352 whole entry, looked up): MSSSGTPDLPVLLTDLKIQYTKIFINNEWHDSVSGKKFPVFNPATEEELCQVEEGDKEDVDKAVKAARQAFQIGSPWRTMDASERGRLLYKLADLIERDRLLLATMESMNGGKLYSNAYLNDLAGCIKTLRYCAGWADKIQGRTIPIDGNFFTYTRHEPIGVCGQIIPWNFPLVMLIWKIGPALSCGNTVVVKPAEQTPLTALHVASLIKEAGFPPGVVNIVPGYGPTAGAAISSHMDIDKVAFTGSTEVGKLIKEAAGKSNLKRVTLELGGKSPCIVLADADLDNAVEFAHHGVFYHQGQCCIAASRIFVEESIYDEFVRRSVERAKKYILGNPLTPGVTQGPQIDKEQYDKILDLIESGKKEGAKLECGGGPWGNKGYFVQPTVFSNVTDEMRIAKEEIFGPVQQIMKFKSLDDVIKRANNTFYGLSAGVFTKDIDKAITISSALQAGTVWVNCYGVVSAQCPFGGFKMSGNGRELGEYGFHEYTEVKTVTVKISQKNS
# HTT cytoprotect – Huntington cell model cytoprotection by ATP luminescence | PC12 HTT-Q103 induced, cytoprotection, ATP luminescence, 40 h | Potency, µM (doses to about 56.4 µM), without a hit: cytoprotection (ATP increase), most hits filed as activators | hit rate 0.14% among 230,000 | AID 1471; active = well fitted curve in the direction sought with a large enough effect; inconclusive = small, poorly fitted or top-dose-only effect, or another doubt; inactive = no such curve, though single readings can be large; an effect the other way counts as inactive or inconclusive; note: potency is the fitted concentration of half-maximal effect; % of control where 0% means no effect; nearly all actives have a fitted effect of over 45% in size
#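 Stable PC12 Q103-GFP cells in serum-supplemented, phenol red-free DMEM; induction by tebufenozide at 100 nM final; compound dose series; cell viability quantified luminescently from ATP.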
# HPGD block – HPGD (human) dehydrogenase inhibition; P15428; purified HPGD, NADH fluorescence kinetic, PGE2 substrate; Potency, µM, for the others: at the highest dose activity change, negative = inhibition, hits mostly inhibitors; hit rate 4.3% among 150,000; note: potency is the fitted concentration of half-maximal effect; % is set by controls: 0 for no effect and ±100 for the full control effect
#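 NADH formation kinetics: reaction with 30 uM PGE2 and 1 mM NAD+ (final), 20 nM enzyme, Tris-HCl pH 8 with Tween 20, after 15 min compound preincubation at room temperature. Fluorescence change, last versus first of five reads.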
# PNC inhibitor – blocks assembly of the perinucleolar compartment. activity change (PNC), negative = inhibition, % at 10 µM. PC3M PTB-GFP, PNC prevalence imaging, 16 h; stronger effect = lower value. AID 2417. hit rate 3.1% among 140,000;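 active = readout at or below -70, meaning at least 70% loss of cells showing the perinucleolar compartment, a nuclear body marking cancer cells; inconclusive = readout between -30 and a set limit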;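 note: plate controls were DMSO wells for no effect and camptothecin positive control wells for full effect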
#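 Read-out is percentage of cells bearing a perinucleolar compartment, from automated 20x imaging of fixed, Hoechst-stained PC3M PTB-GFP cells. Cells were seeded 4 h, then exposed 16 h to compound (23 nl of library stock) in duplicate plates.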
# RGS12 GoLoco inh – inhibitors of human Gai1-RGS12 GoLoco interaction (red fluorophore). P63096. Gai1:RGS12 GoLoco peptide FP, rhodamine, 10 min. Potency, µM (series often up to 61.6 µM), inactives show at the highest dose activity, negative = inhibition, most hits filed as inhibitors. hit rate 0.44% among 230,000; active = well fitted inhibition curve with a large enough effect, not every such curve was filed as active; inactive = no such curve, though single readings can be large or run the other way; note: potency is the fitted concentration of half-maximal effect; % is set by controls: 0 for no effect and ±100 for the full control effect; nearly all actives have a fitted effect of over 30% in size
# HTT aggregate – reduces HttQ103-GFP aggregates in PC12 cells | hit rate 1.1% among 220,000 | PC12 HttQ103-GFP aggregates, Acumen cytometry, 40 h | Potency, µM (series often up to 46.1 µM), without a hit: top-dose activity change, negative = inhibition, actives largely listed as inhibitors; active = well fitted curve in the direction sought with a large enough effect; inconclusive = small, poorly fitted or top-dose-only effect, or another doubt; inactive = no such curve, though single readings can be large; an effect the other way counts as inactive or inconclusive; note: potency is the fitted concentration of half-maximal effect; % is set by controls: 0 for no effect and ±100 for the full control effect; nearly all actives have a fitted effect of over 60% in size
#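 PC12 cells with ecdysone-inducible HTT exon1 Q103-GFP, induced by 100 nM tebufenozide, given compounds in a concentration series. GFP aggregates (1–25 um, 6 SD above background) counted in lysates by laser-scanning cytometry, 488 nm excitation.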
# * = called active by the depositor; ? = inconclusive; · = no result shown; [ ] = remark or other dose. Unless noted, calls come from the whole dose curve; as a rule, active = well fitted inhibition curve with a large enough effect (not every such curve was filed as active); inconclusive = small, poorly fitted or top-dose-only effect, or another doubt; inactive = no such curve, though single readings can be large or run the other way.
SMILES,ALDH1A1 block,HTT cytoprotect,HPGD block,PNC inhibitor,RGS12 GoLoco inh,HTT aggregate
COc1ccc(C(=O)NCC(=O)OCC(=O)NCCC2=CCCCC2)cc1,16µM*,-9%,·,·,10%,21%
O=C(NC1CCS(=O)(=O)C1)/C(=C/c1ccco1)NC(=O)c1ccccc1 (stereo not drawn),-2%,0.14µM*,·,·,-15%,0.18µM*
BrC(=C\c1ccccc1)/C=N/Nc1nc(N2CCOCC2)nc(N2CCOCC2)n1,0%,18%[10 µM],16µM*,67,-9%,28%
COc1ccc(NS(=O)(=O)c2cccc(Cl)c2Cl)cc1S(=O)(=O)N1CCCCC1,0.35µM*,2%[10 µM],-3%,10,3%,-24%
COc1ccc(CNC(=O)c2cccs2)cc1,?,8%,14µM*,-100*,-8%,-5%
Cc1cccc(N=Nc2c(C)nn(-c3ccccc3)c2N)c1C,-10%,-7%[10 µM],16µM*,-134*,7%,6%
O=C(N/N=C/c1ccccc1OC(=O)c1ccc2c(c1)OCO2)c1ccccc1,?,-73%[10 µM],-12%,-1,0%,5µM*
Oc1ccccc1-c1nc(NCc2ccco2)c2ccccc2n1,-3%,-22%,-10%,-2,11%,-19%
COCCNC(=O)c1cc2sccc2n1C,7%,2%[10 µM],·,·,13%,7%[9.22 µM]
O=C(O)CN(CC(=O)O)c1ccccc1,24%[13.5 µM],-10%[10 µM],-5%,·,-5%[14.2 µM],·
COc1ccc(CCN(CC(=O)NC(C)(C)C)C(=O)Cn2nnc(-c3ccc(C)o3)n2)cc1OC,2%,6%,·,·,2%,7%
COc1ccc(NC(=O)Nc2sc(NS(=O)(=O)c3ccccc3)nc2C)cc1,8.9µM*,-16%,·,·,16%,16%
COCn1c(-c2ccc(OC)cc2)nc2ccccc21,?,-29%[10 µM],-30%,71,-2%,-8%
Cc1cc(NC(=O)CSc2nnnn2-c2ccccc2)no1,16µM*,-7%[10 µM],·,·,-3%,11%[9.22 µM]
CCCCc1ccc(NC(=O)COCC)cc1,14µM*,-5%[10 µM],10µM*,-24,8%,-10%
O=C(CCc1nnc(-c2ccccc2)o1)NC1CCCCC1,1%,-8%[10 µM],·,·,3%,-4%[9.22 µM]
O=C(Nc1ccc2c(c1)OCCO2)C1CCN(C(=O)c2ccccc2)CC1,14µM*,-14%,-4%,-105*,-3%,1%
CC(C)NC(=O)c1ccc2c(=O)n(Cc3ccco3)c(=S)[nH]c2c1,8.9µM*,18%,-17%,21,2%,5%
O=C(Nc1nccs1)C1(S(=O)(=O)c2ccc(Cl)cc2)CC1,11µM*,-91%,·,-11,·,?
CC(=O)NC(=S)Nc1sc2c(c1C#N)CCCCC2,1.4µM*,-18%[10 µM],·,-115*,·,24%
Cc1ccc(C(=O)CNc2cccc([N+](=O)[O-])c2)cc1,13µM*,-27%,·,·,2%,11%
c1ccc(-c2csc(NNC3=NCCCCC3)n2)cc1,32µM*,-3%[10 µM],?,-23,-1%,-6%
Cc1cc(S(=O)(=O)Nc2ccccc2C(=O)O)ccc1Cl,12%,-14%[0.074 µM],-9%,-117*,3%,-2%
Nc1nc2ccccc2n1C(=O)c1cccs1,0%,-147%,·,·,11%,-18%
COc1ccccc1Nc1nc(Cl)c(C=O)s1,18µM*,-6%[10 µM],·,·,79%,-1%
COc1cc(OC)c(OC)cc1/C=N/Nc1nc2ccccc2[nH]1,9%,3%[10 µM],·,·,1%,-1%[9.22 µM]
COc1nc2ccccc2c(=O)n1OCC(C)C,14µM*,-6%,-18%,-82*,-9%,-21%
Cc1cccc(NC(=S)NCC2CCCO2)c1 (stereo not drawn),-5%,15%,14µM*,17,7%,15%
